Data from PubChem BioAssay (NCATS).
Values joined by “and” are separate entries in the source; they are usually repeats but may differ in a detail not shown here. Equal values may be shown once. A number with no mark means an inactive call. Unless noted, the call rests on the fitted dose curve; in most records, active means well fitted curve in the direction sought with a large enough effect in the repeat runs; inconclusive means weak or mixed curves; inactive means no such curve, though single readings can be large; an effect the other way counts as inactive or inconclusive. Results filed as inconclusive are left out.

System: not listed separately
Assay: qHTS assay for small molecule agonists of the antioxidant response element (ARE) signaling pathway measured by Nrf2-dependant transcriptional activity - cell viability counter screen (AID 720653); further: on the % scale 0 is the no-effect control and ±100 the full control effect
Conditions: ARE-bla HepG2 viability, CellTiter-Glo ATP luminescence, 16 h; max response: active compounds read low
Summary of the method: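 ARE-bla HepG2 cells treated with compounds for 16 h at 37C; this counter screen measures viability as intracellular ATP by CellTiter-Glo luminescence after 30 min at room temperature.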

Structure (SMILES) | max response
Cc1cn([C@H]2C[C@H](N=[N+]=[N-])[C@@H](CO)O2)c(=O)[nH]c1=O | -2.6%
O=c1[nH]cc(F)c(=O)[nH]1 | -3.42%
Nc1ccn([C@H]2CC[C@@H](CO)O2)c(=O)n1 | -1.33% and -0.56%
CCC1(c2ccccc2)C(=O)NCNC1=O | 3.8% and 3.23%
CC(C)NCC(O)c1ccc(O)c(O)c1 (stereo not given) | 0.482% and -3.43%
O=c1c(-c2ccc(O)cc2)coc2cc(O)cc(O)c12 | 0.177% and -1.16%
NS(=O)(=O)c1cc2c(cc1Cl)NCNS2(=O)=O | 0.152% and 15.5%
Cc1ccc(-c2cc(C(F)(F)F)nn2-c2ccc(S(N)(=O)=O)cc2)cc1 | -0.182%
COc1ccc(CCN(C)CCCC(C#N)(c2ccc(OC)c(OC)c2)C(C)C)cc1OC (stereo not given) | -18%
COc1ccc2[nH]cc(CCNC(C)=O)c2c1 | -10.7% and -6.82% and 8.47%
Cn1c(=O)c2c(ncn2C)n(C)c1=O | 6.29% and 2.32%
Cc1cn([C@H]2C=C[C@@H](CO)O2)c(=O)[nH]c1=O | 6.12% and 3.59% and -11.2%
NCCS(=O)(=O)O | 5.47%
Clc1ccc(C(c2ccccc2Cl)C(Cl)Cl)cc1 (stereo not given) | -18.3% and -6.45%
Nc1c2c(nc3ccccc13)CCCC2 | -10.2%

Biological target: Hexokinase-4 (Homo sapiens) + Glucokinase regulatory protein (Homo sapiens) (UniProt P35557+Q14397)
Assay: qHTS assay for inhibitors of recombinant human GCK-GKRP interaction: Diaphorase-coupled assay (AID 743205; active means well fitted curve in the direction sought with a large enough effect; an effect the other way counts as inactive or inconclusive)
Conditions: G6PDH/diaphorase resorufin fluorescence; series mostly up to 57.5 µM; activity change, positive = activation: at the top concentration
Summary of the method: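 25 mM Hepes pH 7.6, 5 mM glucose, 0.4 mM ATP, 4 U/ml G6PDH; 10 nM each GST-GCK/FLAG-GKRP. Kinetic fluorescence read, 1/min × 30 min. Normalized: DMSO ± enzyme = max/min.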

Sequence of Hexokinase-4 (Homo sapiens) + Glucokinase regulatory protein (Homo sapiens) (P35557 whole entry, looked up): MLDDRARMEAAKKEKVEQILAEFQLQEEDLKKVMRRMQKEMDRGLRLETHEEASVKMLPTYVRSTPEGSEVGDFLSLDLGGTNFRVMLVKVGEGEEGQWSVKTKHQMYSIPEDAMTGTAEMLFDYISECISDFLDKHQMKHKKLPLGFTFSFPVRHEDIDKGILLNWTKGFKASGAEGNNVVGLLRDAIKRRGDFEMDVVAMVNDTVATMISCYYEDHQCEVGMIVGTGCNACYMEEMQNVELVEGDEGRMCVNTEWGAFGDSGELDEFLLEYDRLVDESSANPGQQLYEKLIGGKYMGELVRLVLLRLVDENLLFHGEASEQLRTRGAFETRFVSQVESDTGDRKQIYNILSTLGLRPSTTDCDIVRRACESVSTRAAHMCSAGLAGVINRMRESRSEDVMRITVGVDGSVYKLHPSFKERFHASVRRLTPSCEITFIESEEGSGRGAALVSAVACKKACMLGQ
Sequence of Hexokinase-4 (Homo sapiens) + Glucokinase regulatory protein (Homo sapiens) (Q14397 whole entry, looked up): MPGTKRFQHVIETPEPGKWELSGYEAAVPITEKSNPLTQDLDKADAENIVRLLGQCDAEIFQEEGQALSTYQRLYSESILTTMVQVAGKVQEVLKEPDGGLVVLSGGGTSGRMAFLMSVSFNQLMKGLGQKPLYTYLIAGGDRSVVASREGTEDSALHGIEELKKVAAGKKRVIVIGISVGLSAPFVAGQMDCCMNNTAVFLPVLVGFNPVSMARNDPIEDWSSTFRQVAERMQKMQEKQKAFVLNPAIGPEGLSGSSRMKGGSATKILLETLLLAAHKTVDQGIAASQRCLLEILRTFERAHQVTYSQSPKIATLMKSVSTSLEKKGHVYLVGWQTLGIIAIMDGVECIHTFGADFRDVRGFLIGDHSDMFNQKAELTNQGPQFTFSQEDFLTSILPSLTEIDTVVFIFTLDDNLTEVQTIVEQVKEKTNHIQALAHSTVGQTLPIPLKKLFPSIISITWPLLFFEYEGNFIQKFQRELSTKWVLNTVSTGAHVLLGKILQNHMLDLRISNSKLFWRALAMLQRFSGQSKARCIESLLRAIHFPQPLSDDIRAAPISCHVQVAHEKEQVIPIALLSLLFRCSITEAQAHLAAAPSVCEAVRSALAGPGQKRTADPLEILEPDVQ

Structure (SMILES) | activity change, positive = activation
Cn1ccc2cc3c(cc21)CCN3C(=O)Nc1cccnc1 | -14%
Nc1ccn([C@H]2CC[C@@H](CO)O2)c(=O)n1 | -1.82%
CCC1(c2ccccc2)C(=O)NCNC1=O | 1.09%
CC(C)NCC(O)c1ccc(O)c(O)c1 (stereo not given) | -41.2%
NS(=O)(=O)c1cc2c(cc1Cl)NCNS2(=O)=O | -2.03%
COc1ccc(CCN(C)CCCC(C#N)(c2ccc(OC)c(OC)c2)C(C)C)cc1OC (stereo not given) | 1.77%
Cn1c(=O)c2c(ncn2C)n(C)c1=O | -0.97%
NCCS(=O)(=O)O | -5.16%
O=C1c2c(O)ccc(O)c2C(=O)c2c(NCCNCCO)ccc(NCCNCCO)c21 | -22.1%
Nc1c2c(nc3ccccc13)CCCC2 | -1.16%
